Source: PubChem BioAssay
Shiga inhibitor – Shiga toxin inhibition. Vero cells, Shiga toxin protein synthesis inhibition reporter. inhibition, % at 38.7 µM. hit rate 9.2% among 290,000. AID 2315; in the data active = inhibition mostly above about 28%, no sharp cut-off; inactive = mostly below about 43%; note: 0% is about no effect
Tb PYK inh – blocks Trypanosoma brucei pyruvate kinase | Q57TT1 | TbPYK enzyme, Kinase-Glo Plus ATP luminescence, 45 min | Potency, µM (highest dose often 76.8 µM), for inactives: at the highest dose activity, negative = inhibition, hits mostly inhibitors | hit rate 0.12% among 410,000; note: potency is the fitted concentration of half-maximal effect; % is set by controls: 0 for no effect and ±100 for the full control effect; nearly all actives have a fitted effect of over 50% in size
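T. brucei PYK with substrate was exposed to pin-transferred compounds across a concentration series, then started with 130 uM ADP (final). After 45 min at room temperature, Kinase-Glo Plus luminescence was read, normalized and curve-fitted.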
RE007 growth inh – less growth of the S. pombe RE007 Vpr strain | Potency, µM (highest dose often 92.2 µM), without a hit: top-dose activity change, negative = less growth, most hits filed as inhibitors | S. pombe RE007 Vpr strain, BacTiter-Glo ATP luminescence, 24 h | AID 651644 | hit rate 0.21% among 360,000; active = well fitted falling curve with a large enough effect; inconclusive = small, poorly fitted or top-dose-only effect; inactive = no such curve, though single readings can be large or run the other way; note: potency is the fitted concentration of half-maximal effect; % is set by controls: 0 for no effect and ±100 for the full control effect; nearly all actives have a fitted effect of over 50% in size
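Fission yeast strain RE007, carrying one chromosomally integrated HIV-1 vpr copy, was seeded at OD 0.01 in PMG+AL medium with 23 nL pinned compound. After 24 h at 30 °C and 99% humidity, viability was read by BacTiter-Glo luminescence.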
LmPK inh – inhibitors of Leishmania mexicana pyruvate kinase. Q27686. purified LmPK, Kinase-Glo ATP luminescence, 1 h. Potency, µM (top dose mostly 57.5 µM), for inactives: top-dose activity change, negative = inhibition, hits mostly inhibitors. hit rate 0.37% among 290,000. AID 1721; note: potency is the fitted concentration of half-maximal effect; % is set by controls: 0 for no effect and ±100 for the full control effect
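qHTS format; LmPK 0.1 nM; substrates PEP 0.5 mM and ADP 0.1 mM. One-hour room-temperature incubation, then coupled luciferase luminescence; 0.5 nM enzyme wells mark activation.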
Cycloheximide cs – affects cycloheximide protein synthesis inhibition readout, counter-screen; AID 2314; cell reporter, cycloheximide protein synthesis inhibition counterscreen; hit rate 12% among 300,000; max response, %; in the data active = max response mostly above about 13%, no sharp cut-off; inactive = mostly below about 14%; note: read at 38.3 µM for the half of the compounds with a filed dose; 0% is about no effect
Giardia FBPA inh – blocks Giardia fructose-bisphosphate aldolase activity | A8B2U2 | purified Giardia FBPA | Potency, µM (highest dose often 59.6 µM), for inactives: top-dose activity, negative = inhibition, actives largely listed as inhibitors | hit rate 0.71% among 290,000 | AID 2451; note: potency is the fitted concentration of half-maximal effect; % is set by controls: 0 for no effect and ±100 for the full control effect; nearly all actives have a fitted effect of over 55% in size
Target sequence (A8B2U2 whole entry, looked up): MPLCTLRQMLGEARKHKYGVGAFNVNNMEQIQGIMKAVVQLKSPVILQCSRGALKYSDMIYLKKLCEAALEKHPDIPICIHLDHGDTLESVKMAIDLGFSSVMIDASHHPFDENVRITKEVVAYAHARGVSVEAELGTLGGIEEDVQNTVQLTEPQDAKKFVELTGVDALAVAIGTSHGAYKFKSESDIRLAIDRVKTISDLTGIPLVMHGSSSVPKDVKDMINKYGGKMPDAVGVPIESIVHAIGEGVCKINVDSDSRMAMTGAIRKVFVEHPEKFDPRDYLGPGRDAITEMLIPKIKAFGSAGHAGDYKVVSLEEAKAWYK
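Giardia FBPA (40 nM reagent) was preincubated 10 min at RT with compound (up to 57.5 uM final), then substrate plus GAPDH/TPI/NAD/arsenate coupling system with diaphorase/resazurin was added; resorufin fluorescence (525/598 nm) was read after 20 min.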
Starred values were filed as active, the others as inactive; i = inactive; ? = inconclusive; nt = not tested or not shown; + = active, no number; [ ] = remark or other dose. This excerpt belongs to a sample that is enriched for hits. Unless noted, calls come from the whole dose curve; as a rule, active = well fitted curve in the direction sought with a large enough effect; inconclusive = small, poorly fitted or top-dose-only effect, or another doubt; inactive = no such curve, though single readings can be large; an effect the other way counts as inactive or inconclusive.

SMILES	Shiga inhibitor	Tb PYK inh	RE007 growth inh	LmPK inh	Cycloheximide cs	Giardia FBPA inh
Cc1ccc(CN2CCCn3nc(C(=O)NCCc4ccc(Cl)cc4)cc3C2=O)cc1	nt	2%	nt	nt	nt	nt
Cc1cc2c(cc1C)CN(c1ccccc1)C2	66*	-13%	-20%	16µM*	48*	-5%
Cc1ccc(C)c(Cn2nc(C)n3c(cc4cc(C)ccc43)c2=O)c1	nt	0%	nt	nt	nt	nt
Cn1nnc2cc(C(=O)Nc3cccnc3)ccc21	7	-3%	5%	-4%	6	0%
COc1ccc(C2CC(=O)c3sc(NC(C)=O)nc3C2)cc1 (centres undefined)	+	3%	7%	2%	20*	10%
Cc1occc1-c1nnc(SCC(=O)c2ccc(F)cc2)n1Cc1ccco1	14	-18%	-4%	1%	12*	-2%
CCOC(=O)/C(C#N)=C1/C=CN(c2ccccc2)C=N1	49	0%	-3%	-6%	4	-4%
CC(C)(C)c1ccc(C(=O)Nc2ccc(Cl)cc2)cc1	101*	-13%	9%	2%	43*	8%
Cc1ccc(Cl)c2sc(NC(=O)C3=COCCO3)nc12	74*	-4%	?	-2%	27*	nt
O=C(NC(Cc1ccccc1)C(=O)O)/C(=C/c1ccc([N+](=O)[O-])cc1)NC(=O)c1ccc(Br)o1 (centres undefined)	5	-12%	-18%	-4%	-3	9%
CCCc1cc(C(=O)Nc2ccn(Cc3ccc(C)cc3)n2)no1	21	10%	-24%	-5%	1	9%
N/C(=N\OC(=O)C1CCCCC1)c1ccncc1	30*	-2%	?	-6%	11*	3%
CC(C)(C)c1ccc(C2=NC(=O)C(CC(=O)O)S2)cc1 (centres undefined)	31	-4%	14%	-2%	13*	-8%
O=C(Nc1ccccc1Cl)c1cccs1	104*	-14%	-13%	-5%	27*	0%
CC1CCN(C(=O)CN(CCc2ccccc2)S(C)(=O)=O)CC1	3	1%	-3%	1%	2	4%
Cc1ccc(OCCN2CCOCC2)cc1C	40	-3%	-13%	-9%	17*	-1%
Cc1ccccc1NC(=O)N1CCc2ccccc2C1	38	6%	-18%	-6%	27	0%
CCC(CC)C(=O)Nc1cccc(-c2nc3ncccn3c2C)c1	nt	-3%	nt	nt	nt	nt
CCCC(=O)c1ccc(N2CCC(C)CC2)c(F)c1	60*	-33%	-5%	2%	43*	4%
CCN(C(=O)Nc1cn(CC(C)C)c(=O)c2ccccc12)c1cc(C)ccc1C	nt	-5%	nt	nt	nt	nt
OC[C@@H]1[C@@H](c2ccc(F)cc2)C(c2ccc(F)cc2)=NN1c1ccccc1	i	nt	nt	nt	0	-8%[89.2 µM]
COc1ccc(C(=O)N[C@H](C(=O)Nc2nc3c(s2)CCCC3)C(C)C)cc1	79*	-1%	-11%	-3%	59*	-7%
CC1CCCN(c2nc(N(C)c3ccccc3)nc(N)c2[N+](=O)[O-])C1 (centres undefined)	36	-6%	2%	5%	20*	-2%
COc1cccc(C(=O)Nc2ccc(NC(=O)C(C)(C)C)cn2)c1	41*	-5%	1%	?	12*	-2%
Nc1nc(SCC(=O)Nc2ccccc2)nc2nc3c(cc12)CCCC3	63*	0%	-16%	1%	17*	0%
SMILES	Shiga inhibitor	Tb PYK inh	RE007 growth inh	LmPK inh	Cycloheximide cs	Giardia FBPA inh
CCOc1ccc(NC(=O)CSc2ncc(-c3ccc(F)cc3)n2Cc2ccco2)cc1	8	-6%	1%	-1%	11	-7%
CN(C(=O)c1ccc2ccccc2c1)c1ccccn1	48	-5%	-8%	0%	30*	-1%
O=C(c1cccc(F)c1)N1CCC2(CC1)CN(Cc1ccccc1)C2	nt	6%	nt	nt	nt	6%
CCOCCn1ccc2c(OCC(=O)Nc3ccc(C(N)=O)cc3)cccc2c1=O	nt	4%	nt	nt	nt	nt
CC1=C(C(=O)OCc2ccc(C)cc2)C(c2ccccc2F)CC(=O)N1 (centres undefined)	nt	-8%	nt	nt	nt	nt
COc1ccc(/C(N)=N/OC(=O)Cc2ccc(C)cc2)cc1OC	-5	1%	-3%	-6%	15*	2%
N#C/C(=N\Nc1cccc([N+](=O)[O-])c1)C(=O)c1ccc(Br)cc1	10	5%	1%	1%	2	4%
CC12CCC(C(=O)Nc3nc4ccccc4s3)(OC1=O)C2(C)C (centres undefined)	85*	-3%	-20%	-2%	29*	-1%
CCOC(=O)c1cccc(NC(=O)c2cc3sccc3n2C)c1	46*	-2%	-13%	2%	39*	-21%
CC(=O)c1ccc(C)cc1OC(=O)c1cccc(F)c1	1	-3%	-9%	5%	-3	1%
O=C1CSC(=S)N1N=C1CCCCCC1	17	-6%	17%	0%	14*	?
CCOC(=O)c1cnc(SCC(=O)c2ccc(C)cc2)nc1N	-2	0%	-4%	8%	-3	-1%
CC(=O)N1CCc2cc(S(=O)(=O)CCC(=O)N3CCN(c4ccccn4)CC3)ccc21	-5	0%	10%	-1%	3	-5%
Nc1nonc1-c1noc(N2CCCCC2)n1	80*	-2%	?	-18%	30*	6%
CCc1nc2c(oc3ccccc32)c(=O)[nH]1	35	-5%	12%	-7%	22*	2%
Cc1ccc(S(=O)(=O)Oc2ccccc2)cc1	nt	-1%	-17%	nt	nt	nt
COc1ccc(CCNC(=O)c2oc3ccc(OC)cc3c2C)cc1	-16	-4%	16%	-9%	13	nt
Cc1ccc2nc(-c3ccc(NC(=O)CN(c4ccccc4C)S(C)(=O)=O)cc3)sc2c1	95*	1%	-21%	0%	61*	-4%
Cc1cccc(/C=C(\C(=O)C(=O)O)c2ccc3ccccc3n2)c1	62*	3%	-7%	-1%	46*	-7%
O=C(Nc1ccc2oc(-c3ccccc3F)nc2c1)c1ccc2c(c1)OCCO2	72*	-9%	16%	1%	28*	-9%
CCc1nn(CC(=O)N2CCN(c3cccc(C(F)(F)F)c3)CC2)c(=O)c2cccn12	nt	3%	nt	nt	nt	nt
O=C1NC(=O)N(Cc2ccco2)C(=O)/C1=C/c1cccn1CCOc1ccccc1Cl	70*	-13%	23%	4%	23*	1%
Cc1ccc(C)c(NC(=O)Cn2nc(C)c3nn(-c4ccc(Cl)cc4)c(C)c3c2=O)c1	nt	3%	nt	nt	nt	nt
CCCC1=NN(c2ccc([N+](=O)[O-])cc2)C(=O)/C1=C/N(C)C	20	-7%	5%	-23%	20*	-8%
CCCOc1ccc(C(=O)Nc2ccc3c(c2)OCO3)cc1	122*	-14%	6%	-13%	49*	nt
CC1=NN(c2ccccc2)C(=O)C1/C=C1\NC(=S)NC1=O (centres undefined)	20	-2%	2%	-7%	-3	-7%
